# In all, about 5,500 compounds went through this assay and about 2,000 (36%) were called active. Inconclusive results (about 18%) are left out. The list shows a part of the results. Unmarked numbers belong to inactive results. No stated cut-off is given here; in the data, active means normalized growth mostly below about 0.91 (no sharp cut-off); inconclusive means no clear call, values can overlap the other calls; inactive means mostly above about 0.92.
# Test: chemical genetic growth profiling, strain panel (AID 1159580);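 further: tested at 20 µM; growth read once vehicle control cultures reached saturation at 30 °C; 1 = growth at the plate median or of vehicle wells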
# Settings: S. cerevisiae deletion strains, growth OD
smiles,measurement,setting,value
CC(=O)C1CC[C@H]2C3CC[C@H]4C[C@H](O)CC[C@]4(C)C3CC[C@]12C (some centres not stated),normalized growth,"locus YJL187C, strain SWE1, stronger effect = lower value",1.01
same,normalized growth,"locus YJR043C, strain POL32, stronger effect = lower value",1.05
same,normalized growth,"locus YJR066W, strain TOR1, stronger effect = lower value",0.924
same,normalized growth,"locus YKL009W, strain mrt4, stronger effect = lower value",0.978
same,normalized growth,"locus YKL068W, stronger effect = lower value",0.993
same,normalized growth,"locus YKL085W, strain MDH1 (second series), stronger effect = lower value",1.01
same,normalized growth,"locus YKL085W, strain MDH1, stronger effect = lower value",1.01
same,normalized growth,"locus YKL160W, strain elf1, stronger effect = lower value",0.976
same,normalized growth,"locus YKL190W, strain CNB1, stronger effect = lower value",1.01
same,normalized growth,"locus YKR001C, strain vps1, stronger effect = lower value",1.02
same,normalized growth,"locus YKR026C, strain gcn3, stronger effect = lower value",1
same,normalized growth,"locus YKR091W, strain srl3, stronger effect = lower value",1.01
same,normalized growth,"locus YLL001W, strain dnm1, stronger effect = lower value",1
same,normalized growth,"locus YLL026W, stronger effect = lower value",1.02
same,normalized growth,"locus YLL041C, strain sdh2, stronger effect = lower value",0.997
same,normalized growth,"locus YLR027C, strain aat2, stronger effect = lower value",0.983
same,normalized growth,"locus YLR039C, strain RIC1, stronger effect = lower value",0.797
same,normalized growth,"locus YLR058C, strain SHM2, stronger effect = lower value",0.991
same,normalized growth,"locus YLR102C, strain apc9, stronger effect = lower value",1
same,normalized growth,"locus YLR113W, strain HOG1, stronger effect = lower value",1.01
same,normalized growth,"locus YLR221C, strain rsa3, stronger effect = lower value",1.03
same,normalized growth,"locus YLR258W, strain gsy2, stronger effect = lower value",0.964
same,normalized growth,"locus YLR262C, strain YPT6 (second series), stronger effect = lower value",0.778 (active)
same,normalized growth,"locus YLR268W, strain sec22, stronger effect = lower value",0.977
same,normalized growth,"locus YLR320W, strain mms22, stronger effect = lower value",0.98
same,normalized growth,"locus YLR330W, strain CHS5, stronger effect = lower value",1
same,normalized growth,"locus YLR342W, strain FKS1 (second series), stronger effect = lower value",0.997
same,normalized growth,"locus YLR342W, strain FKS1, stronger effect = lower value",1.01
same,normalized growth,"locus YLR357W, strain rsc2, stronger effect = lower value",0.994
same,normalized growth,"locus YLR370C, strain arc18, stronger effect = lower value",0.999
same,normalized growth,"locus YLR371W, strain rom2, stronger effect = lower value",1
same,normalized growth,"locus YLR384C, strain iki3, stronger effect = lower value",0.977
same,normalized growth,"locus YLR418C, strain cdc73, stronger effect = lower value",0.993
same,normalized growth,"locus YML016C, strain PPZ1, stronger effect = lower value",0.994
same,normalized growth,"locus YML032C, strain rad52, stronger effect = lower value",0.969
same,normalized growth,"locus YML120C, strain ndi1, stronger effect = lower value",1.02
same,normalized growth,"locus YML124C, strain tub3, stronger effect = lower value",0.996
same,normalized growth,"locus YMR058W, strain fet3, stronger effect = lower value",1.01
same,normalized growth,"locus YMR078C, strain ctf18, stronger effect = lower value",0.988
same,normalized growth,"locus YMR125W, strain sto1, stronger effect = lower value",0.998
same,normalized growth,"locus YMR129W, stronger effect = lower value",1
same,normalized growth,"locus YMR205C, strain PFK2, stronger effect = lower value",1
same,normalized growth,"locus YMR223W, strain ubp8, stronger effect = lower value",0.977
same,normalized growth,"locus YMR231W, strain pep5, stronger effect = lower value",1.01
same,normalized growth,"locus YMR307W, strain GAS1, stronger effect = lower value",1.11
same,normalized growth,"locus YNL067W, strain RPL9B, stronger effect = lower value",0.967
same,normalized growth,"locus YNL071W, strain lat1, stronger effect = lower value",0.995
same,normalized growth,"locus YNL128W, strain TEP1, stronger effect = lower value",0.993
same,normalized growth,"locus YNL153C, strain GIM3, stronger effect = lower value",0.985
same,normalized growth,"locus YNL183C, strain NPR1, stronger effect = lower value",0.959
same,normalized growth,"locus YNL209W, strain ssb2, stronger effect = lower value",0.987
same,normalized growth,"locus YNL233W, strain BNI4, stronger effect = lower value",0.992
same,normalized growth,"locus YNL248C, strain rpa49, stronger effect = lower value",0.939
same,normalized growth,"locus YNL250W, strain rad50, stronger effect = lower value",0.946
same,normalized growth,"locus YNL271C, strain bni1, stronger effect = lower value",0.986
same,normalized growth,"locus YNL298W, strain CLA4, stronger effect = lower value",0.993
same,normalized growth,"locus YNL307C, strain MCK1, stronger effect = lower value",1.01
same,normalized growth,"locus YNL322C, strain KRE1 (second series), stronger effect = lower value",1.01
same,normalized growth,"locus YNR049C, strain mso1, stronger effect = lower value",1.01
same,normalized growth,"locus YNR052C, strain pop2, stronger effect = lower value",0.943
same,normalized growth,"locus YOL012C, strain htz1",0.983
same,normalized growth,"locus YOL147C, strain pex11, stronger effect = lower value",0.994
same,normalized growth,"locus YOR001W, strain rrp6, stronger effect = lower value",0.994
same,normalized growth,"locus YOR061W, strain CKA2, stronger effect = lower value",1.01
same,normalized growth,"locus YOR069W, strain VPS5, stronger effect = lower value",0.988
same,normalized growth,"locus YOR070C, strain gyp1, stronger effect = lower value",0.991
same,normalized growth,"locus YOR080W, strain dia2, stronger effect = lower value",1.01
same,normalized growth,"locus YOR083W, strain WHI5, stronger effect = lower value",0.984
same,normalized growth,"locus YOR106W, strain vam3, stronger effect = lower value",0.995
same,normalized growth,"locus YOR136W, strain idh2, stronger effect = lower value",0.992
same,normalized growth,"locus YOR144C, strain elg1, stronger effect = lower value",0.998
same,normalized growth,"locus YOR184W, strain ser1, stronger effect = lower value",0.981
same,normalized growth,"locus YOR231W, strain MKK1, stronger effect = lower value",0.996
same,normalized growth,"locus YOR265W, strain rbl2, stronger effect = lower value",0.993
same,normalized growth,"locus YOR270C, strain vph1, stronger effect = lower value",0.949
same,normalized growth,"locus YOR290C, strain snf2, stronger effect = lower value",0.951
same,normalized growth,"locus YOR316C, strain cot1, stronger effect = lower value",1
same,normalized growth,"locus YPL051W, strain arl3, stronger effect = lower value",0.986
same,normalized growth,"locus YPL078C, strain atp4, stronger effect = lower value",0.976
same,normalized growth,"locus YPL106C, strain sse1, stronger effect = lower value",1.04
same,normalized growth,"locus YPL240C, strain hsp82, stronger effect = lower value",1.02
same,normalized growth,"locus YPL256C, strain CLN2, stronger effect = lower value",1.01
same,normalized growth,"locus YPR119W, strain clb2, stronger effect = lower value",0.997
same,normalized growth,"locus YPR141C, strain kar3, stronger effect = lower value",0.99
same,normalized growth,"locus YPR163C, strain tif3, stronger effect = lower value",0.99
same,normalized growth,"locus YPR167C, strain met16, stronger effect = lower value",0.995
same,normalized growth,"strain wtn01, stronger effect = lower value",0.987
